From PubChem BioAssay
FMDV antiviral = blocks foot and mouth disease virus; Potency, µM (highest dose often 57.9 µM), for the others: at the top dose activity change, negative = inhibition, actives largely listed as inhibitors; FMDV antiviral cell-based qHTS; AID 1159524; 410,000 compounds, 1.2% hits; calls by dose curve; tested in HEK293T cells; note: read-out not given here; potency is the fitted concentration of half-maximal effect; nearly all actives have a fitted effect of over 45% in size
HCMV inh = human cytomegalovirus inhibition. activity change, negative = inhibition, % at 57.5 µM. HFF cells, HCMV-luciferase reporter, 72 h; stronger effect = lower value. 410,000 compounds, 4.5% hits. AID 1259415; in the data active = activity change below about -60%; inconclusive = no clear call, values can overlap the other calls; inactive = above about -39%
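Steps: HFFs plated, 16 h 37C; compounds added; HCMV-luciferase added to MOI 1 PFU/cell; 72 h 37C; OneGlo reagent, 5 min room temperature; luminescence read, normalized to controls.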
Vaccinia Venus = inhibitors of vaccinia virus (Venus reporter); 330,000 compounds, 0.46% hits; Vaccinia virus Venus reporter expression, fluorescence; AID 720580; Potency, µM (top dose mostly 36.5 µM), for inactives: top-dose activity change, negative = inhibition, most hits filed as inhibitors; calls by dose curve; tested in A549 cells; note: potency is the fitted concentration of half-maximal effect; nearly all actives have a fitted effect of over 30% in size
HCV inhibitor = inhibitors of hepatitis C virus infection. Huh7.5.1 HCVcc-Cre infection, luciferase reporter, 44 h. Potency, µM (doses to about 41.8 µM), for inactives: at the top dose activity change, negative = inhibition, most hits filed as inhibitors. 340,000 compounds, 3.4% hits. AID 651820; active = well fitted inhibition curve with a large enough effect; inconclusive = small, poorly fitted or top-dose-only effect, or another doubt; inactive = no such curve, though single readings can be large or run the other way; note: potency is the fitted concentration of half-maximal effect
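1,000 cells/well; 4 h culture; + compound; + HCVcc-Cre (~0.5 moi); 44 h; luciferase substrate, RT 15 min; read 15 sec.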
VACV mCherry inh = vaccinia inhibition (mCherry reporter) | Potency, µM (titrated, usually from 36.5 µM), for the others: top-dose activity change, negative = inhibition, usual class: inhibitors | AID 720579 | Vaccinia virus mCherry reporter infection, fluorescence | 310,000 compounds, 0.63% hits; calls by dose curve; tested in A549 cells; note: potency is the fitted concentration of half-maximal effect; nearly all actives have a fitted effect of over 35% in size
Active calls of the source: *; i = inactive; ? = inconclusive; / = no result given; ! = not confirmed by another sample. Hits are enriched below; roughly 7.3% of the tested compounds scored in any of these assays. % is set by controls: 0 for no effect and ±100 for the full control effect.

SMILES	FMDV antiviral	HCMV inh	Vaccinia Venus	HCV inhibitor	VACV mCherry inh
COc1ccc(N(C(=O)c2snc(C(N)=O)c2N)C(C(=O)NC2CCCC2)c2ccc(F)cc2)c(OC)c1 (centres undefined)	-6%	42	5%	11µM*	i
O=C(Nc1cccc(Cl)c1)c1ccc2c(c1)SC1=NS(=O)(=O)CCN12	-19%	-79*	-19%	-23%	?
C=CCNC(=O)c1cc2cc(Cl)ccc2nc1N	-24%	-11	2%	/	7%
COc1cccc(C(C)(O)c2nc(-c3cncnc3)cs2)c1 (centres undefined)	-26%	-20	7%	/	8%
Cc1ccc(NC(=S)N(CCCN2CCCC2)Cc2cccn2Cc2ccc(Cl)cc2)cc1Cl	-22%	-12	-19%	0.56µM*	-16%
CCc1cccc(CC)c1NC(=S)NC(C)c1ccccc1 (centres undefined)	8%	-72*	-12%	?	-4%
CN(C)/C=N/c1ncc(C(=O)c2ccccc2)s1	55%	87	/	4%	/
O=C(Nc1ccc(N2CCCCCC2)cc1)c1cccc(S(=O)(=O)N2CCOCC2)c1	?	-74*	-24%	2.5µM*	-22%
CCOC(=O)c1c(CSc2ccc(CC)cc2)oc2ccc(O)c(CN(C)C)c12	?	-82*	?	4µM*	-24%
Cc1ccc(N(CC(=O)NCCc2ccccc2)C(=O)c2csnn2)cc1	3%	-88*	-3%	-12%	-4%
Cc1ccc(C)c(Cn2c(=O)n(CCCC(=O)NCCc3ccc(Cl)cc3)c(=O)c3ccccc32)c1	0%	-36	?	/	?
O=C(CCCn1c(=O)c2sccc2n(Cc2ccc(Cl)cc2)c1=O)NCc1ccc2c(c1)OCO2	0%	?	-15%	/	-15%
CCCNC(=O)C(Cc1ccccc1)NC(=O)c1ccccn1 (centres undefined)	1%	-8	-13%	2%	i
Cc1cc(C)c2nc(N3CCC(C(=O)NCCCN4CCCCC4)CC3)sc2c1	?	-103*	/	?	/
C(=N\Nc1nccc(-c2cccnc2)n1)/c1ccccc1	0%	-1	/	13%	/
COc1ccccc1Cc1c(-c2cccc(Cl)c2)nc2ccc(Cl)cn12	3%	-7	3%	/	-21%
Cc1ccccc1CNC(=O)C1CCCN(c2nnc(C)c3c(C)n(-c4ccccc4)nc23)C1 (centres undefined)	19%	-101*	/	11%	/
CCOc1cc2c(cc1O)C(=NO)CC1C2CCC2(C)C(O)CCC12 (centres undefined)	0%	-76*	?	?	?
O=C1CCC[C@H]2[C@@H](Cc3ccccc3)[C@H](NCC3CCCCC3)CC[C@]23CCCN13	/	9	/	/	/
O=C(c1cccs1)N1N=C(c2ccccc2)CC1c1ccccc1 (centres undefined)	/	?	-18%	14µM*	-14%
C/C=C/C(=O)OCC(=O)Nc1ccc(OC)c(Cl)c1	-4%	-6	10µM*	19%	8.9µM*
CNC(=O)C1CCC(Cn2c(=O)c3sccc3n(CC(=O)NCc3ccc(F)cc3)c2=O)CC1 (centres undefined)	-20%	33	-15%	/	-6%
CCCCCCn1c(SCC#N)nc2ccccc2c1=O	/	/	-5%	/	28%
COc1ccccc1Nc1nc(-c2cccc([N+](=O)[O-])c2)cs1	43%	6	/	?	/
CCN(CC)CCCNC(=O)c1nn(-c2ccc(C)cc2)c(=O)c2c1c1ccccc1n2C	-5%	-23	3%	/	13%
SMILES	FMDV antiviral	HCMV inh	Vaccinia Venus	HCV inhibitor	VACV mCherry inh
CCOC(=O)N1CCN(c2nc(-c3ccc(Cl)cc3)cs2)CC1	/	?	-3%	?	i
CCc1noc(C)c1C(=O)Nc1ccc(Cl)c(S(=O)(=O)N2CCCCC2)c1	22µM*	-35	-24%	?	-5%
Cc1ccc(C(=O)COC(=O)c2cccs2)cc1	22µM*	36	/	13%	/
CC1=C(C(=O)OCc2ccc(C)cc2)C(c2ccccc2F)CC(=O)N1 (centres undefined)	0%	-18	-14%	/	-8%
Clc1ccc(Oc2nc3ccccc3n3cccc23)cc1	?	9	-12%	?	/
COc1ccc(C(=O)/C=C2/C(=O)Nc3ccccc32)cc1OC	32µM*	48	-24%	?	i
COc1ccc2nc(NC(=O)c3cccc(S(=O)(=O)N4CCOCC4)c3)sc2c1	?	-24	-18%	-24%	-25%
COc1ccc2nc(NC(=O)c3cccc(OCc4c(C)noc4C)c3)sc2c1	-26%	8	?	0.35µM*	?
Cc1[nH]nc2c1C(C1CC=CCC1)C(C#N)=C(N)O2 (centres undefined)	25µM*	-3	-14%	0%	/
Cc1ccccc1C1=NC(C)(CC(=O)Nc2ccc(F)cc2F)ON1C (centres undefined)	/	-3	/	/	/
COc1cc(CCCN2C(=S)NC[C@@H]2Cc2ccccc2)cc(OC)c1OC	-19%	12	-18%	?	-7%
O=C(/C=C/NNC(=O)c1cccc(Br)c1)c1cccc(Br)c1	/	27	-13%	?	i
O=S1(=O)CCO[C@H]2CCCC[C@@H]2N1Cc1ccccc1	/	/	-7%	/	i
Cc1ccccc1C1=NOC2CN(C(=O)c3ccc4c(c3)OCO4)CC12 (centres undefined)	/	46	/	/	/
COc1cc(CNC(C)(C)CO)ccc1OCC(=O)Nc1ccc(Br)cc1	-2%	-14	/	13µM*	/
S=C1SCN(Cc2ccco2)CN1Cc1ccco1	1%	-99*	-20%	14µM*	?
CC(C)Cn1c(=O)c2sccc2n2c(CCCC(=O)NCc3ccccc3Cl)nnc12	-15%	29	0%	/	-9%
COC(=O)C1=CO[C@@H](C)[C@@H]2CN3CC[C@]4(C(=O)Nc5c4ccc(OC)c5OC)[C@H]3C[C@H]12	-14%	/	/	/	/
COCC(C)NC(=O)c1cc(S(=O)(=O)N2CCCCC2)ccc1N1CCOCC1 (centres undefined)	-13%	19	-12%	20%	-10%
COc1ccccc1CN1C[C@@H]2C[C@@H](c3ccccc3C)N3CCC[C@@]23C1=O	15%	-7	-16%	?	-8%
COCCN=C1NN=C(c2cc(C)n(CC3CCCO3)c2C)CS1 (centres undefined)	-30%	30	-2%	-26%	-9%
CCc1ccc(N2C(=O)NC(=O)/C(=C\C=C\c3ccco3)C2=O)cc1	25µM*	-77*	/	?	/
CN(C)S(=O)(=O)c1cccc(NC(=O)c2ccc(N3CCOCC3)c([N+](=O)[O-])c2)c1	?	-71*	-28%	?	?
